# Unmarked numbers belong to inactive results. The rule behind the calls is not given here.
# Biological target: Pantothenate synthetase (Mycobacterium tuberculosis (strain ATCC 25618 / H37Rv)) (UniProt P9WIL5)
# Assay: Coupled enzyme confirmation of inhibitors against recombinant Mtb PanC (AID 375);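 note: 0% = full reaction with vehicle and 100% = no enzyme background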
# Conditions: coupled enzyme assay; at 10 µM, active compounds read high
# Sequence of Pantothenate synthetase (Mycobacterium tuberculosis (strain ATCC 25618 / H37Rv)) (P9WIL5 whole entry, looked up): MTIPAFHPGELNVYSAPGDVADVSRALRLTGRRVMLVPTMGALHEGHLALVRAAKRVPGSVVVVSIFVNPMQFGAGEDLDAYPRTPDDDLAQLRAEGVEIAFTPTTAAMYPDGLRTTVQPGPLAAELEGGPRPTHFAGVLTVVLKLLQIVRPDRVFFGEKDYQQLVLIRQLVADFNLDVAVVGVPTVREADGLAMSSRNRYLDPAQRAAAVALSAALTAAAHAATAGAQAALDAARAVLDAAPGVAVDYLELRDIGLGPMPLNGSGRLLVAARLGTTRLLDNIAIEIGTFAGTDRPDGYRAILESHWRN
row,SMILES,inhibition
1,CC(=O)NC(CCS(C)(=O)=O)C(=O)Nc1cccc(C)c1C (stereo not given),0%
2,Cc1cc(Nc2ccccc2F)n2ncnc2n1,0%
3,COC(=O)C1=C(C)Nc2nnnn2C1c1ccc(Cl)cc1Cl (stereo not given),0%
4,CCOC(=O)C1=C(C)N(C)C(=O)NC1c1cccc(O)c1 (stereo not given),0%
5,Clc1cccc(-c2nn3c(Cn4cnc5ccccc54)nnc3s2)c1,0%
6,Cc1cc(NC(=O)CSc2nc3c(c(=O)n2Cc2ccccc2)SC(C)C3)no1 (stereo not given),0%
7,CC(C)[C@H](NC(=O)[C@@H]1CSCN1C(=O)OC(C)(C)C)C(=O)NCC1CCC(C(=O)O)CC1 (stereo not given in full),7%
8,CCOC(=O)C(NCc1ccccc1OC)(NC(C)=O)C(F)(F)F (stereo not given),0%
9,COc1ccc(-n2c(Cc3cccn3C)nnc2SCC(=O)Nc2cccc(OC)c2)cc1,2%
10,Cc1cc(=O)[nH]c(S/C=C/c2ccccc2)n1,0%
11,O=C1CC(c2cccs2)CC2=C1C(c1ccccc1)n1ncnc1N2 (stereo not given),3%
12,CCN1CCN(C(=O)Cn2ncc3ccsc3c2=O)CC1,0%
13,COc1ccccc1NC(=O)C1CC(=O)N(c2ccc(F)cc2)C1 (stereo not given),0%
14,Cc1ccc(CNc2cc(-c3nn4c(C)nnc4s3)ccc2C)s1,4%
15,COc1ccc(C)cc1NC(=O)CN(Cc1nnc(-c2ccc(Cl)cc2)o1)C1CCCC1,0%
16,COCCOC(=O)C1=C(C)N=c2s/c(=C\c3cccs3)c(=O)n2C1c1cccs1 (stereo not given),1%
17,Cc1cccc(N2C(=O)CC(Sc3nc(C)c4c(n3)CCCC4)C2=O)c1 (stereo not given),0%
18,COc1ccc(S(=O)(=O)N2CCN(c3ccc(C)cc3C)CC2)cc1OC,3%
19,COC(=O)[C@H](CCSC)NC(=O)Nc1cc(C)ccc1C,0%
20,CCn1nc(C(=O)OCC(=O)N2CCc3ccccc32)c2ccccc2c1=O,7%

row,SMILES,inhibition
1,O=C(CCN1C(=O)c2ccccc2C1=O)OCN1C(=O)c2ccccc2C1=O,5%
2,CC(=O)NS(=O)(=O)c1ccc(NC(=O)c2ccccc2F)cc1,0%
3,CC(C)Cn1c(N)c(C(=O)COC(=O)c2cc(-c3ccco3)nc3ccccc23)c(=O)n(C)c1=O,7%
4,O=C(Nc1ccc(Cl)cn1)c1cccnc1,0%
5,O=C(c1ccco1)N1CCN(S(=O)(=O)c2ccc3c(c2)CCN3C(=O)C2CCC2)CC1,0%
6,COc1cccc(-c2nnc3sc(-c4ccc(C)cc4)nn23)c1,0%
7,COC(=O)Nc1ccc(C)cc1NC(=O)OC,2%
8,COc1ccc(CC(NC(C)=O)C(=O)NC2CCN(c3nc(C)cc(C)c3C#N)CC2)c(OC)c1 (stereo not given),0%
9,CCOCCCNC(=O)CC1Oc2ccc(C)cc2NC1=O (stereo not given),0%
10,CCOC(=O)C(C)(C)Sc1nc2c(cnn2-c2ccc(Cl)cc2)c(=O)[nH]1,0%
11,COc1ccc(CN(C(=O)CNC(=O)c2ccco2)C(C(=O)NC2CCCC2)c2ccco2)cc1 (stereo not given),5%
12,CSc1nc(N)nc(SCCS(=O)(=O)c2ccc(Cl)cc2)c1C#N,0%
13,CCOc1ccc(NC(=O)CSc2nnc(COc3c(C)cccc3C)o2)cc1,1%
14,CC1=C(C(N)=O)C(c2cccnc2)n2nc(SCc3ccccc3Cl)nc2N1 (stereo not given),0%
15,O=S1(=O)Nc2c(ccc3cccnc23)-c2ccccc21,0%
16,CCOc1ccccc1C1N(c2ccc(F)cc2)C(=O)C2CCCN21 (stereo not given),2%
17,O=C(O)CCN(CCC(=O)O)c1nnc(SCc2ccccc2)s1,2%
18,COc1cccc(-c2nc(CS(=O)(=O)CC(=O)Nc3cc(C)ccc3C)c(C)o2)c1,0%
19,O=C(CN1CCN(c2ccccn2)CC1)N1c2ccccc2CCc2ccccc21,0%
20,CCCc1nc(N2CCOCC2)c(C#N)c2c1CCCC2,4%

# Source: PubChem BioAssay
